This note sets out measurements from PubChem BioAssay.

Assay [1] relates to Wnt5a (protein binding on small-molecule microarray). Put plainly: Wnt5a binders on small-molecule microarray, primary screen, biophysical, 635/667 nm fluorescence (AID 1142).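 Also: fluorescence read at 667 nm with signal to noise per printed feature.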 The following applies: 635 nm fluorescence, higher = more signal.
Assay [2] in a line: cell viability in Huh7 cells, primary screen, cytotoxicity control for HCV replication inhibitor project, CellTiter-Glo luminescence, basal, 48 h (AID 1143).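 Also: Huh7 hepatoma cells carrying a hepatitis C replication reporter with no stimulus; test concentration not given here.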 The following applies: Huh7 HCV replicon, higher = more signal, called active from +8 up or from −8 down. (In general: In ATP-based viability assays light output follows the ATP content of the culture.)
Assay [3] can be described thus: P. aeruginosa biofilm formation inhibitors, primary screen, PAO1 strain, BacTiter-Glo luminescence, LB-PBS (AID 1144). To be noted: 12 h, higher = more signal.
Assay [4] in a line: CREB reporter modulators without forskolin, primary screen, cell-based, PC12, CRE-LacZ reporter, unstimulated (AID 1145). The following applies: no forskolin, luminescence, 4.5 h, higher = more signal, called active from +8 up or from −8 down.
Assay [5] in a line: CREB reporter modulators under forskolin, primary screen, cell-based, PC12, CRE-LacZ reporter, forskolin-stimulated (AID 1146).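 Also: PC12 cells with 6xCRE LacZ reporter stimulated by forskolin 10 µM; beta-galactosidase reporter signal reflecting CREB driven transcription.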 The following applies: luminescence, 4.5 h, higher = more signal, called active from +8 up or from −8 down.
Assay [6] has as its target Streptavidin (Streptomyces avidinii) (UniProt P22629). Kind of assay: streptavidin binders on small-molecule microarray, primary screen, artefact control for SMM compound annotation, biophysical, 635/667 nm fluorescence (AID 1147).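 Also: signal reflects streptavidin binding to arrayed compounds as a control protein.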 The following applies: streptavidin binding, higher = more signal.
Assay [7] in a line: small-molecule binders of probe aInhba, primary screen, biochemical, small-molecule microarray, 635/667 nm fluorescence (AID 1148).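 Also: score merges 667nm spot fluorescence with signal-to-noise for antibody binding to printed compounds.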 The following applies: higher = more signal.
Assay [8] has as its target Torsin-1A (Homo sapiens) (UniProt O14656). Put plainly: torsin A binders from cell lysate, primary screen, small-molecule microarray, wild-type, 635/667 nm (AID 1149). To be noted: COS7 hTOR1A-WT lysate, 635 nm fluorescence, higher = more signal.
For assay [9] the target is unchanged. Kind of assay: small-molecule binders of mutant TOR1A in lysate, primary screen, cell lysate, small-molecule microarray, COS7 lysate, 635/667 nm fluorescence (AID 1150).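 Also: score pools 667 nm emission and signal to noise measuring lysate protein binding.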 The following applies: COS7 hTOR1A mutant lysate, 635 nm fluorescence, higher = more signal.
The test system of assay [10] is Sonic hedgehog protein (Shh). Kind of assay: small-molecule binders of Shh protein, primary screen, biochemical, small-molecule microarray, 635/667 nm fluorescence (AID 1151).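 Also: Shh protein binding to compounds spotted on small-molecule microarray slides; score combines spot fluorescence intensity with signal-to-noise across triplicate slides.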 The following applies: small-molecule microarray binding, 635 nm fluorescence; higher = more signal.
Assay [11] in a line: E. coli DRC41 culture turbidity changes, primary screen, E. coli filamentation inducer project, strain DRC41, OD650, 48 h (AID 1152).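 Also: E. coli MC1000 strain DRC41 lacking acrAB efflux pump and sulA.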 To be noted: E. coli DRC41 (acrAB sulA), higher = more signal, called active from +8 up or from −8 down.
Assay [12] is described as follows: small-molecule binders of probe aLefty1, primary screen, biochemical, small-molecule microarray, 635/667 nm fluorescence (AID 1153).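 Also: score merges spot fluorescence with signal-to-noise ratio from the scanned slide images.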 To be noted: higher = more signal.
Assay [13] in a line: PSAC antagonists in infected red cells, primary screen, cell-based, P. falciparum Indochina, OD700, 1 h (AID 1154). The following applies: P. falciparum Indochina infected RBC osmotic lysis, higher = more signal, called active from +8 up or from −8 down.
The nature of assay [14]: PSAC antagonists in infected red cells, primary screen, cell-based, P. falciparum Indochina, OD700, 2 h (AID 1155).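 Also: lysis reports solute entry through the parasite surface anion channel PSAC; channel blockers reduce lysis of infected cells.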 The following applies: P. falciparum Indochina infected erythrocytes, osmotic lysis OD700; higher = more signal, called active from +8 up or from −8 down.
The nature of assay [15]: osmotic lysis modulators in infected erythrocytes, primary screen, PSAC antagonist project, cell-based, P. falciparum Indochina, OD700, 3 h (AID 1156). The following applies: higher = more signal, called active from +8 up or from −8 down.
Assay [16] is described as follows: PSAC antagonists in infected red cells, primary screen, cell-based, P. falciparum Indochina, OD700, 18 h (AID 1157). The following applies: P. falciparum Indochina infected erythrocytes, osmotic lysis OD700, 18 h; higher = more signal, called active from +8 up or from −8 down.
Assay [17] in a line: modulators of S6 phosphorylation in cells, primary screen, cell-based, A549, cytoblot, luminescence, serum-stimulated (AID 1158).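 Also: serum-stimulated A549 lung adenocarcinoma cells; signal is phosphorylated S6 detected by cytoblot immunostaining with HRP secondary.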 The following applies: A549 phospho-S6 cytoblot, 5 h, higher = more signal.
For assay [18], the target named is NADPH oxidase 2 (Homo sapiens) (UniProt P04839). Kind of assay: NOX2-dependent H2O2 signal modulators, primary screen, NOX inhibitor project, cell-based, HEK293-NOX2, PMA-stimulated, Amplex Red fluorescence (AID 1159). Also: test concentration not given here. To be noted: 45 min, higher = more signal, called active from +8 up or from −8 down.
Chain of NADPH oxidase 2 (Homo sapiens) (P04839 whole entry, looked up): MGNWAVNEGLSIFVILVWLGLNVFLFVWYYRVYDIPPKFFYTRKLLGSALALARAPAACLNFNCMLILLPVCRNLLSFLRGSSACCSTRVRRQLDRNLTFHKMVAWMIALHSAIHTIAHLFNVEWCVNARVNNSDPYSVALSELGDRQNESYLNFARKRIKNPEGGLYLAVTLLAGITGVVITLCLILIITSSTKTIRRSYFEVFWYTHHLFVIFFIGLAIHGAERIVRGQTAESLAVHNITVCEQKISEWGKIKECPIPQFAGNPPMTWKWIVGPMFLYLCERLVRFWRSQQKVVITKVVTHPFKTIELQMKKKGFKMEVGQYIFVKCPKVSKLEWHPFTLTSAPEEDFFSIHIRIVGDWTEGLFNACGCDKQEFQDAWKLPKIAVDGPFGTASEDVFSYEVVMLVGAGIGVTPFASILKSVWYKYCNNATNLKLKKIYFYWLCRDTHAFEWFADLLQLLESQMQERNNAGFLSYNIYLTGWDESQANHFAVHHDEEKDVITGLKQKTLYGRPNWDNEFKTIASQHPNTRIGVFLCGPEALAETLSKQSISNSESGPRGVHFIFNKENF
Assay [19] deals with NADPH oxidase 4 (Homo sapiens) (UniProt Q9NPH5). Kind of assay: NOX4-dependent H2O2 signal modulators, primary screen, NOX inhibitor project, cell-based, HEK293-NOX4, tetracycline-induced, Amplex Red fluorescence (AID 1160). To be noted: 45 min, higher = more signal, called active from +8 up or from −8 down.
Chain of NADPH oxidase 4 (Homo sapiens) (Q9NPH5 whole entry, looked up): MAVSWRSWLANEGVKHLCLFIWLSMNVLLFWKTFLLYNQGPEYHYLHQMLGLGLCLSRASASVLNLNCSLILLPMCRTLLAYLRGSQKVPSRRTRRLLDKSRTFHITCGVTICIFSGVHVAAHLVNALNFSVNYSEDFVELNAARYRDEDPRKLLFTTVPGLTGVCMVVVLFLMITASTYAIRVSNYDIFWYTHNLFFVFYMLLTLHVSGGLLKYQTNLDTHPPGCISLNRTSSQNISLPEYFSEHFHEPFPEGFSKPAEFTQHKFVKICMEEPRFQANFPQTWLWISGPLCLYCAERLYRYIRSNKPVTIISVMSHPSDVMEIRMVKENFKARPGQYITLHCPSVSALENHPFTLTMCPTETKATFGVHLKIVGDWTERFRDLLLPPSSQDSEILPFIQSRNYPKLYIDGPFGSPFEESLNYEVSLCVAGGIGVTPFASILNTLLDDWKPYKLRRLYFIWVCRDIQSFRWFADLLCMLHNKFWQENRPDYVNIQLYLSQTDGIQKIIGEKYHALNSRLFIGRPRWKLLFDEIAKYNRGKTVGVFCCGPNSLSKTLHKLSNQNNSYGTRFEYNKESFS
Assay [20] has as its target NADPH oxidase 5 (Homo sapiens) (UniProt Q96PH1). Put plainly: NOX5-dependent H2O2 signal modulators, primary screen, NOX inhibitor project, cell-based, HEK293-NOX5, Amplex Red fluorescence (AID 1161). The following applies: HEK293-NOX5, ionomycin, 45 min, higher = more signal.

The source made the active and inactive calls. Unless noted, no rule for the calls is given here.

Chain of NADPH oxidase 5 (Homo sapiens) (Q96PH1 whole entry, looked up): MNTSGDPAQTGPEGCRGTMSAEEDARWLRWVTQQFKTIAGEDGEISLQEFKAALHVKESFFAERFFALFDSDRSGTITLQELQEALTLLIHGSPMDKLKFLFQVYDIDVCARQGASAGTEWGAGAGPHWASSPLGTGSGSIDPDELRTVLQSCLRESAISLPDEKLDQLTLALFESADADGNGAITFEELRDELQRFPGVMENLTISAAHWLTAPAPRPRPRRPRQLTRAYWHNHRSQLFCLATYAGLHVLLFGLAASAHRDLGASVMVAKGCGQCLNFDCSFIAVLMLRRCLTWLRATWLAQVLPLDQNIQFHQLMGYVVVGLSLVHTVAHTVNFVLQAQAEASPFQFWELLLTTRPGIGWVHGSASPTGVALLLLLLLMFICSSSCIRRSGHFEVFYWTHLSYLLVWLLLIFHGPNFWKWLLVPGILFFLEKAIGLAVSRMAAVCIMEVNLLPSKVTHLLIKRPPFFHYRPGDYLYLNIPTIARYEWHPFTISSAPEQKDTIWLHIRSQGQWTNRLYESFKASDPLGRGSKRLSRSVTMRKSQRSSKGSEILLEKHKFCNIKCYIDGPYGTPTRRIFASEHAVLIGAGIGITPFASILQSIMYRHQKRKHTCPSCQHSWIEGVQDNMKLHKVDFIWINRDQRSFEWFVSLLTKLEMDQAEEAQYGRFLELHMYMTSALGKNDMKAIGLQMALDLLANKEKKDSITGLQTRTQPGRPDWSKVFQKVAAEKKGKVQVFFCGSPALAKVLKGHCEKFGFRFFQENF
Chain of Streptavidin (Streptomyces avidinii) (P22629 whole entry, looked up): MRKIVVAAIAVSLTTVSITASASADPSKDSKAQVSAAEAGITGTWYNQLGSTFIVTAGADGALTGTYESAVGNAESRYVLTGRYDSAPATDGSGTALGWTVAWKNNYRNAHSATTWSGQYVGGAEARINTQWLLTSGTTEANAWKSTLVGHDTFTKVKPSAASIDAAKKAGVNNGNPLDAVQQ
Chain of Torsin-1A (Homo sapiens) (O14656 whole entry, looked up): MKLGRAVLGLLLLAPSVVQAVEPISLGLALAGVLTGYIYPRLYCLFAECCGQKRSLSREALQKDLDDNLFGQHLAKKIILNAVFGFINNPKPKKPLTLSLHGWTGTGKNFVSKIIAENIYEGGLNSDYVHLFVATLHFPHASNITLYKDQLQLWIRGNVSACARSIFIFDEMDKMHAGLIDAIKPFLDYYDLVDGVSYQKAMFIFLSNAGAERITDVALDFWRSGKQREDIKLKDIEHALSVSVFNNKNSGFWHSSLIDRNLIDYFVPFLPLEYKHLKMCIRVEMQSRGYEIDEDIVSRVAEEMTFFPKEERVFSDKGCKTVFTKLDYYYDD

`O=C1O[C@H](c2ccccc2)[C@H](c2ccccc2)N2[C@H]1[C@@H](C(=O)Nc1nc3ccccc3s1)[C@]1(C(=O)Nc3ccc(C#CCCO)cc31)[C@H]2c1ccc(O)cc1`: the composite z-score in [1] was -0.11; in [6], 1.09; in assay [7], -0.176; in assay [8], 0.232; in assay [9] it was 0.7; in assay [10], 1.36. The same compound gave a composite z-score in assay [12] of 0.026. Further, the z-score was 0.358 (inactive) in assay [2]; -0.911 (inactive) in assay [3]; -0.141 (inactive) in [4]; -0.782 (inactive) in [5]; -0.742 (inactive) in assay [11]; 0.402 (inactive) in [13]. The z-score in assay [14] was 1.05 (inactive); in [15] it was -5.42 (inactive); in assay [16] it was 1.23 (inactive); in [17] it was -0.263; in [18] it was 1.08 (inactive); in [19], 0.38 (inactive). For the same compound, the z-score in [20] was -0.901.
As for `COC(=O)C(CC#Cc1ccc2c(c1)[C@]1(C(=O)N2)[C@H](c2ccccc2OCCO)N2[C@H](c3ccccc3)[C@H](c3ccccc3)OC(=O)[C@H]2[C@@H]1C(=O)NC[C@H](O)c1ccccc1)C(=O)OC`, the composite z-score in [1] was 0.572; in [6] it was 0.0979; in assay [7], -0.199; in assay [8] it was 0.951; in [9] it was 0.68; in [10], 1.22. Moreover, the composite z-score in [12] was determined as 0.964. In addition, the z-score was -3.75 (inactive) in [2]; -1.26 (inactive) in [3]; -0.168 (inactive) in assay [4]; 0.717 (inactive) in assay [5]; 0.345 (inactive) in assay [11]; 2.45 (inactive) in assay [13]. Further, the z-score in assay [14] was 1.18 (inactive); in [15] it was 0.984 (inactive); in assay [16], 0.957 (inactive); in assay [17], 1.54; in assay [18] it was 1.63 (inactive); in [19], 1.03 (inactive). The compound also had a z-score in assay [20] of 1.34.
`C=CC[C@]1(C(=O)O)COC(c2ccc(OCCCO)cc2)=N1`: the composite z-score is -0.0405 in assay [1]; -0.447 in [6]; -0.103 in assay [7]; -0.0985 in assay [8]; 0.338 in assay [9]; 0.0518 in assay [10]. In [12], this compound gave a composite z-score of 0.0437. Further, the z-score in assay [2] was 0.543 (inactive); in assay [3], -0.852 (inactive); in [4] it was 1.46 (inactive); in assay [5] it was 0.123 (inactive); in assay [11] it was -0.27 (inactive); in [13], 2.23 (inactive). The z-score in assay [14] was -0.0432 (inactive); in assay [15], 0.472 (inactive); in assay [16], 0.2 (inactive); in assay [17], -0.331; in assay [18] it was 0.388 (inactive); in assay [19], -0.287 (inactive). In [20], this compound came in with a z-score of 1.09.
Regarding `C=CCOC(=O)[C@H]1[C@@H]2C(=O)O[C@@H](c3ccccc3)[C@@H](c3ccccc3)N2[C@@H](c2ccc(OCCOC(=O)[C@H]3C[C@H]4C(=O)N[C@@H](CCCCNC(C)=O)C(=O)N4[C@H]3c3ccc(O)cc3)cc2)[C@]12C(=O)Nc1ccccc12`, the composite z-score in assay [1] was 0.228; in assay [6] it was -0.292; in [7], -0.146; in [8] it was 0.757; in assay [9], 0.835; in [10], 1.75. The compound also returned a composite z-score in assay [12] of 0.026. Further, the z-score in assay [2] was -1.59 (inactive); in assay [3], -1.57 (inactive); in assay [4] it was 0.147 (inactive); in assay [5] it was -0.542 (inactive); in assay [11] it was 3.24 (inactive); in assay [13] it was 1.59 (inactive). In addition, the z-score in assay [14] was 0.512 (inactive); in assay [15], -0.821 (inactive); in assay [16] it was -0.927 (inactive); in [17], 1.4; in [18], 1.89 (inactive); in assay [19], 1.44 (inactive). The compound further returned a z-score in assay [20] of 1.04.
